A selection: hits, their analogues and other compounds. The true share with any hit is near 1.2%.
ABCB6 inh 2: human ABCB6 transporter inhibition; K562-ABCB6 porphyrin accumulation, flow cytometry, 1 h; hits give low values; fluorescence ratio to DMSO, % at 10 µM; hit rate 0.19% among 360,000;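 active = fluorescence ratio to DMSO below 75%, the collection mean minus 3 SD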;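 note: signal is porphyrin accumulated inside mitochondria; 100% equals median channel fluorescence of DMSO control wells; lower ratio means ABCB6 inhibition with less porphyrin fluorescence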
VLA-4 inh: inhibition in a human VLA-4 binding assay. inhibition, % (about 7 µM as worked out from the volumes in the protocol). hit rate 0.2% among 330,000. P13612. VLA-4 expressing cells, ligand binding flow cytometry. AID 2557; in the data active = inhibition above about 50%
Yeast superoxide: lowers age-related superoxide in aged yeast cells; hit rate 0.18% among 330,000; superoxide response (% of plate mean), % at 10 µM; S. cerevisiae aged cells, superoxide DHE fluorescence; hits give low values;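 active = superoxide response under a set limit, about three screen SD below normal, cut at about 65% in these data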;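 note: yeast aged for seven days with compound at 30 °C before DHE staining; 100% = average MFI of all compound-treated wells on the plate with controls excluded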
Platelet DG rel: platelet dense granule release activity | human platelet-rich plasma, SFLLRN dense granule ATP release, luminescence | hit rate 0.22% among 300,000 | inhibition, %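 (compounds screened at 7.5 µM in platelet-rich plasma)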;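 active = mean replicate score, as percent of positive control, at or above 50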
SKN-1 inh: blocks SKN-1 activity in C. elegans; hit rate 0.49% among 360,000; C. elegans VP596 Pgst-4::GFP/RFP ratio, acrylamide-induced, 24 h; AID 624304; inhibition, % at 21.8 µM;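 active = interference check ratio from 0.5 to 1.5 plus GFP to RFP signal ratio inhibition reaching or exceeding a fixed threshold, cut at about 30% in these data, passing the limit was not always enough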
CR mimetic CP: confirmation of caloric restriction mimetics inhibiting yeast age-related superoxide; shares compounds with Yeast superoxide; S. cerevisiae aging, superoxide DHE fluorescence; hits give low values; superoxide response (% of plate), % at 10 µM; hit rate 1% among 850;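 active = superoxide signal below 65% of the plate average of sample wells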;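 note: cells aged with compound for 7 days at 30 degrees C before staining; 100% equals mean DHE fluorescence of all compound wells on the plate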
DHE fluor count: compound alters DHE oxidation or fluorescence in yeast; shares compounds with Yeast superoxide; S. cerevisiae BY4741, flow cytometry; hits give low values; 850 tested, under 10 active; fluorescence response, % at 10 µM;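 active = fluorescence response below 15%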;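 note: percent of the mean fluorescence averaged over all compound wells on the plate; lower means stronger quenching of DHE signal or ROS scavenging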
Numbers without * were called inactive; · = no result shown.

SMILES	ABCB6 inh 2	VLA-4 inh	Yeast superoxide	Platelet DG rel	SKN-1 inh	CR mimetic CP	DHE fluor count
CC1CCN(S(=O)(=O)c2ccc(C(=O)Nc3nnc(C4CC4)o3)cc2)CC1	102	-4	83	-7	23	87	98
CC(=O)c1ccc(NS(=O)(=O)c2ccccc2)cc1	97	-13	104	-2	9	94	86
CC(C)N1C(=O)C2(OCCCO2)c2cc(Br)ccc21	101	0	60*	5	4	122	110
Cc1nc2ccc(NC(=O)c3nn(CC(C)C)c(=O)c4ccccc34)cc2s1	97	-22	57*	5	18	114	122
CC1C(=O)NN=C1C(=O)N/N=C\c1ccc(O)cc1O (stereo unspecified)	100	1	60*	13	3	94	94
COc1ccc(S(=O)(=O)Nc2noc3ccccc23)cc1OC	95	10	54*	-3	10	83	97
CCN(CC)C(=O)CCn1nc(-c2ccc(C)cc2)c2ccccc2c1=O	93	7	37*	-11	-1	100	94
Cn1nc(-c2ccc(NCCO)c([N+](=O)[O-])c2)c2ccccc2c1=O	92	10	111	2	7	·	·
C=C1CCC[C@]2(C)C[C@H]3OC(=O)C(CNCCN(CC)CC)[C@H]3CC12 (stereo partly specified)	92	10	56*	-5	-2	96	95
C=CCSc1nnc(-c2ccc([N+](=O)[O-])cc2)o1	102	6	64*	-3	12	106	91
COc1cc(SC)ccc1C(=O)N1CCN(c2ccccc2F)CC1	101	1	121	-4	-9	120	119
COc1ccc(CN(C)CC(O)COc2ccc(C(=O)c3ccccc3)cc2)c(OC)c1OC (stereo unspecified)	84	1	91	-8	-21	·	·
Fc1ccc(Cn2nnc3ccccc32)cc1	92	0	64*	12	-1	94	93
CCOC(=O)C1=CCN(S(=O)(=O)c2ccc(C)cc2)C1c1cccc(Cl)c1 (stereo unspecified)	101	·	·	·	14	·	·
CSCCC(C(=O)Nc1c(C)cccc1C)N1CCN(C/C=C/c2ccccc2)CC1 (stereo unspecified)	90	·	·	·	3	·	·
Cc1cccc(N2CC(C(=O)Nc3nccs3)CC2=O)c1C (stereo unspecified)	98	-11	98	12	12	·	·
O=C(CN1CCN(c2ccccn2)CC1)Nc1cccc(C(F)(F)F)c1	97	8	105	0	2	98	90
COc1ccccc1/C=C/C(=O)NCC(=O)N/N=C(/C)c1ccco1	90	1	122	-43	8	·	·
CCOC(=O)NC(=O)/C(C#N)=N\Nc1cccc(OC)c1	97	4	102	-3	5	122	124
CCOc1ccc2c(c1)C(C)=CC(C)(C)N2	100	6	65*	·	4	103	90
Cc1ccc(C(=O)N2CCN(c3ccc(Cl)cc3)CC2)cc1	95	15	107	0	-12	106	92
Cn1nc(C(C)(C)C)cc1C(=O)N1CCCCC1c1cc(C(=O)Nc2ccc3c(c2)OCO3)no1 (stereo unspecified)	96	·	·	·	-12	·	·
CC(=O)Nc1ccc(S(=O)(=O)N2CCCC2)cc1	100	8	101	-7	20	98	115
CC(=O)Nc1ccc(S(=O)(=O)N2CCN(S(=O)(=O)N3CCCCCC3)CC2)cc1	97	5	111	5	13	·	·
CCCC(=O)N1CCCC1(C)C(=O)Nc1cc(OC)c(OC)c(OC)c1 (stereo unspecified)	97	·	·	·	-5	·	·
SMILES	ABCB6 inh 2	VLA-4 inh	Yeast superoxide	Platelet DG rel	SKN-1 inh	CR mimetic CP	DHE fluor count
N#Cc1c(F)cccc1NCc1cccnc1	86	-3	56*	-9	19	97	94
CN(c1ccccc1)S(=O)(=O)c1ccccc1Br	95	6	85	·	-4	87	89
Nn1c(SCC(=O)Nc2ccc(F)cc2F)nnc1C1CCCCC1	94	3	115	0	-5	85	101
O=C(NCc1cccc(C(F)(F)F)c1)c1ccc2nc([C@@H]3O[C@H](CO)[C@@H](O)[C@H]3O)[nH]c2c1	103	·	·	·	12	·	·
Nc1c(NCc2ccccc2)c(=O)c1=O	101	4	63*	-4	7	96	91
CCn1c2ccccc2c2cc([N+](=O)[O-])ccc21	98	4	98	-3	25	99	93
Cc1c(C(=O)N2CCN(c3cccc(Cl)c3)CC2)cccc1[N+](=O)[O-]	100	-4	96	6	1	94	98
COCCCN1C(=O)N(c2ccccc2)C(=O)C1CC(=O)Nc1ccc(F)cc1 (stereo unspecified)	103	5	62*	5	11	95	90
Cc1cc(NC(=O)CSC2=Nc3ccccc3C3=NC(Cc4ccccc4)C(=O)N23)n[nH]1 (stereo unspecified)	100	-12	90	5	13	·	·
Cn1nc(C(C)(C)C)cc1C(=O)N1CCCCC1c1cc(C(=O)Nc2ccccc2Cl)no1 (stereo unspecified)	102	·	·	·	-3	·	·
Cc1ccc(S(=O)(=O)N2CC=C(C(=O)NC3CCCC3)CC2)cc1	105	11	98	-4	-2	·	·
COc1cc(NC(=O)CSc2nnc3n2C(C)(C)Cc2ccccc2-3)cc(OC)c1	100	-3	65*	3	-4	102	107
C=CCNc1ncnc2c1cnn2-c1ccc(C)cc1C	98	-19	98	-4	1	101	98
Nc1ccccc1N1CCN(C(=O)c2ccccc2)CC1	107	-2	98	-7	-11	100	113
OC[C@@H]1CN(Cc2cccnc2)C[C@H](n2cnc3c(N4CCN(c5ccccc5)CC4)ncnc32)O1	88	·	·	·	5	·	·
CCc1nc2ccc(C(=O)NCc3ccccc3OC)cn2c1N(C)Cc1ccc(N(C)C)cc1	92	·	·	·	8	·	·
CCCOc1ccc2cc(-c3ccccn3)c(=O)oc2c1	90	-2	60*	44	45*	100	95
COCc1nnc(NC(=O)c2ccc(S(=O)(=O)N3CCOCC3)cc2)o1	100	11	103	-5	-8	118	117
CCOc1ccccc1C(=O)N1CCN(c2cccc(Cl)c2)CC1	106	0	119	-17	-4	98	91
COc1ccccc1-c1nnc(NC(=O)c2ccc(S(=O)(=O)N3CCOCC3)cc2)o1	102	-3	93	2	22	91	93
COc1cc(C(=O)N2CCN(C(=O)c3cc(-c4ccccc4)n[nH]3)CC2)cc(OC)c1OC	96	9	63*	3	-2	97	89
O=C(O)CN(c1ccccc1F)S(=O)(=O)c1ccccc1	97	5	95	8	18	94	94
